Bioassay records: PubChem BioAssay, The Scripps Research Institute Molecular Screening Center
ssDAF12 agonist: S. stercoralis DAF-12 nuclear receptor activators, primary screen, cell-based, luminescence, HEK293, GRIP1 co-expression, lit1-tk-luc; Nuclear hormone receptor DAF-12 (Strongyloides stercoralis); HEK293 ssDAF-12/GRIP1 lit1-tk-luc reporter; % of 3 µM dafachronic acid response; activation, % at 6.8 µM; actives 1% (n = 370,000); AID 652126, 2013;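 active means activation above the mean over all tested compounds plus 3 SD, cut at about 0.9% in these data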
DAX1 inh-1: DAX1 (NR0B1) inhibitors on StAR promoter, primary screen, cell-based, luminescence, SF-1 (NR5A1), full-length DAX-1; HEK293T StAR-luciferase reporter, SF-1/DAX-1 repression relief; inhibition, % at 6.8 µM; actives 1.1% (n = 370,000); AID 652010, 2013;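 active means inhibition above the mean over all tested compounds plus 3 SD, cut at about 3.6% in these data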;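 further: higher inhibition means more luminescence from relief of DAX-1 repression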
DAX1 inh-2: DAX1 (NR0B1) inhibitors, primary screen, cell-based, HEK293, Gal4-DAX1, luciferase luminescence; inhibition, % at 6.75 µM; Nuclear receptor subfamily 0 group B member 1 (Homo sapiens), P51843; actives 0.99% (n = 340,000); HEK293 Gal4-DAX1 luciferase reporter; AID 504766, 2011;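 active means inhibition above the mean over all tested compounds plus 3 SD, cut at about 4.2% in these data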;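 further: inhibition shows as a rise in luminescence from relieved DAX1 repression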
Target sequence (P51843 207-470 limits assumed): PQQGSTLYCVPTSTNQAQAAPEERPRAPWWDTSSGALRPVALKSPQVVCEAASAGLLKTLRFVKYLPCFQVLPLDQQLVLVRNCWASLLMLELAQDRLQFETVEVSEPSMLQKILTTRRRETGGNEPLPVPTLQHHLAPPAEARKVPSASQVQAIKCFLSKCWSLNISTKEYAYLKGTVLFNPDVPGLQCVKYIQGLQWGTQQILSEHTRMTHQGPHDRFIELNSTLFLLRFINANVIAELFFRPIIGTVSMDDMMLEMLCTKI
hgDAF-12 ag: H. glycines DAF-12 receptor agonists, primary screen, cell-based, luminescence, HEK293, GAL4 fusion, UAS-luciferase; HEK293 GAL4-hgDAF12 UAS-luciferase reporter, agonist luminescence; normalized to butyrate control; Nuclear hormone receptor DAF-12 (Heterodera glycines), GAL4 fusion; actives 1.8% (n = 370,000); AID 687014, 2013; activation, % at 6.8 µM;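 active means activation above a cutoff set at the mean of all screened compounds plus 3 SD, cut at about 10% in these data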
hcDAF-12 act: H. contortus DAF-12 nuclear receptor activators, primary screen, cell-based, luminescence, HEK293, lit1-tk-luc reporter; HEK293 hcDAF-12 lit1-tk-luc reporter; 0% DMSO, 100% Δ7-dafachronic acid; activation, % at 6.8 µM; actives 1.4% (n = 370,000); AID 652067, 2013;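 active means activation above the mean of all tested compounds plus 3 SD, cut at about 5.5% in these data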
DAX1 conf: DAX1 (NR0B1) inhibitors relieving SF-1 repression, confirmation, cell-based, luminescence, HEK293T, full-length DAX-1, SF-1 activated StAR promoter | inhibition, % at 6.8 µM | actives 87% (n = 2,400) | shares compounds with DAX1 inh-1 | HEK293T StAR-promoter luciferase reporter, SF-1/DAX-1 repression;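 active means inhibition above the average of every tested compound plus 3 SD, cut at about 3.8% in these data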
SF1 AF2mut Luc: StAR reporter signal changes without DAX1, counter-screen for DAX1 inhibitor project, cell-based, luminescence, AF-2 mutant SF-1, transactivation; shares compounds with DAX1 inh-1; HEK293 StAR-luciferase, SF-1 AF2 mutant; inhibition, % at 6.8 µM; actives 78% (n = 2,400); AID 652136, 2013;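 active means inhibition above the mean of all tested compounds plus 3 SD, cut at about 3% in these data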
LXR ag: LXR agonists, Gal4 luciferase reporter, confirmation, counter-screen for hcDAF-12 agonist project, cell-based, luminescence, HEK293, H. contortus campaign; AID 743027, 2013; 3,400 tested, under 10 active; shares compounds with hcDAF-12 act; HEK293 Gal4-LXR tk-luc reporter, 24 h; normalized: DMSO 0%, positive control 100%; activation, % at 6.8 µM;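 active means mean percent activation of the reporter above a cutoff set as the average over tested compounds plus their standard deviation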
hcDAF12 conf: H. contortus DAF-12 receptor agonists, confirmation, cell-based, luminescence, HEK293, lit1-tk-luc, triplicate. shares compounds with hcDAF-12 act. HEK293 hcDAF-12 lit1-tk-luc reporter; % of Δ7-dafachronic acid response. activation, % at 6.8 µM. actives 61% (n = 3,400). AID 743032, 2013;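 active means mean activation across triplicate tests above the threshold derived from the earlier primary screen, cut at about 5.5% in these data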
hgDAF12 conf: H. glycines DAF-12 receptor agonists, confirmation, cell-based, luminescence, HEK293, GAL4-LBD fusion; actives 80% (n = 3,300); HEK293 GAL4-hgDAF12 luciferase reporter, agonist mode; percent of butyrate response; AID 743050, 2013; activation, % at 6.8 µM; shares compounds with hgDAF-12 ag;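 active means mean activation over triplicate wells above the hit cutoff derived from the earlier primary screen, cut at about 11% in these data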
LXRb DAF12 ctr: LXR agonists, Gal4 luciferase reporter, confirmation, counter-screen for hgDAF-12 agonist project, cell-based, luminescence, HEK293, H. glycines campaign. shares compounds with hgDAF-12 ag. 24 h. activation, % at 6.8 µM. 3,300 tested, under 10 active;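 active means mean activation of the triplicate above a set limit carried over from the primary screen, none filed active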
Numbers stand for hits; i = inactive; nt = not tested or not shown. This is a sample that favours compounds with a hit; in the whole collection about 4.1% have one here.

SMILES	ssDAF12 agonist	DAX1 inh-1	DAX1 inh-2	hgDAF-12 ag	hcDAF-12 act	DAX1 conf	SF1 AF2mut Luc	hgDAF12 conf	LXRb DAF12 ctr	others
Cc1ccnc(N/C=C/C(=O)c2ccc(Br)cc2)c1	i	i	i	18	9.0	nt	nt	21	i	LXR ag=i;hcDAF12 conf=7.2
Cc1ccc(Nc2ncnc3nc[nH]c23)cc1Cl	i	6.4	i	13.7	i	8.1	5.5	14.0	i
O=C(Nc1ccc(F)cc1F)c1csc(-c2cccs2)n1	2.1	7.0	i	13	i	9.3	6.7	nt	nt
O=C(N=C1N(CC2CC2)CC2(C=C3CCCCC3n3c(=O)n(-c4ccccc4)c(=O)n32)N1C(=O)OCc1ccccc1)c1ccccc1 (stereo not given)	i	i	nt	i	i	nt	nt	nt	nt
Cc1ccccc1CS(=O)(=O)Cc1ccc(C(=O)Nc2cccc(C)c2C)o1	i	i	nt	i	i	nt	nt	nt	nt
ON=C(CCc1ccccc1)c1ccccc1	i	5.1	nt	14.8	7.0	11.9	6.7	15.8	i	LXR ag=i;hcDAF12 conf=5.8
COCc1cc(N2CCN(C(=O)OC(C)(C)C)C[C@H]2C)ccc1N1CC[C@@H](O)C1	i	i	nt	i	i	nt	nt	nt	nt
CCOC(=O)c1ccc(N/C=C/C(=O)c2ccco2)cc1	i	4.7	i	15	i	12	7.1	17	i
CC(=O)Nc1ccc(C(=O)NN2C(=O)NC3(CCCCC3)C2=O)cc1	i	i	i	i	i	nt	nt	nt	nt
CC(C)[C@H](NC(=O)c1cccs1)C(=O)N1CCC[C@H]1C(=O)NCc1ccccc1	i	i	nt	i	i	nt	nt	nt	nt
Clc1ccc(/C=C/c2nc3ccccc3[nH]2)cc1	i	4.5	i	14	7.7	11	5.8	13	i	LXR ag=i;hcDAF12 conf=8.9
O=C(NCCc1ccc(Cl)cc1)c1ccc2c(c1)OCO2	i	10.7	i	13.4	i	11.8	6.6	15.6	i
COc1cccc(C(=O)Nc2ccc3c(C)cc(=O)oc3c2)c1	1.0	17	i	13	6.1	14	10	21	i
O=S1(=O)CC(c2ccccc2)=NN=C(c2ccccc2)C1	1.5	7.6	i	16.6	9.5	11.1	3.9	15.5	i	LXR ag=i;hcDAF12 conf=8.5
C=CCN1[C@H](Cc2ccccc2)COc2cccc(N3CCCC3)c2S1(=O)=O	i	i	nt	i	i	nt	nt	nt	nt
Cc1cc2c(nc1C)CCCN2S(=O)(=O)c1cccs1	i	i	nt	i	i	nt	nt	nt	nt
